A short description of this test: qHTS drug screen for cell cycle checkpoint inhibitors in PARPi-resistant BRCA-mutant ovarian cancer cell lines. (AID 1963452). The note with it: PEO1/OlaR viability, CellTiter-Glo luminescence, 96 h; for Z-AUC: stronger effect = lower value. Put shortly:
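PEO1, PEO4 and PEO1/OlaR ovarian cancer cells, 600 per well, exposed 96 h at 37C to a dilution series. Viability read by CellTiter-Glo luminescence, normalized to DMSO and empty wells; activity summarized as Z-AUC.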

Where [1] appears, read: measured here: PEO1 parental Z-AUC.

The source made the active and inactive calls. The call rests on the fitted dose curve.
Potency means the concentration at half of the fitted maximal effect.

Take `CNC(=O)c1ccc2c(C(=Nc3cccc(CN(C)C)c3)c3ccccc3)c(O)[nH]c2c1`: the Z-AUC is -0.0393 (inactive). Also, the Z-AUC under setting [1] was determined as 0.42. Moreover, the Z-AUC (measured here: PEO4 Z-AUC) stood at 0.638.

With `COc1nccc(-c2c(-c3ccc(F)cc3)ncn2C2CCNCC2)n1`, the Z-AUC was 1.19 (inactive). For the same compound, under setting [1], the Z-AUC amounted to 0.981. Moreover, the Z-AUC (measured here: PEO4 Z-AUC) came to 0.889.

As for `Cc1cccc(Nc2nc(N[C@@H]3CCCC[C@H]3N)ncc2C(N)=O)c1`, the Z-AUC was -0.597 (inactive). The Z-AUC under setting [1] is -0.615. The Z-AUC (measured here: PEO4 Z-AUC) is -0.03.

For the compound `Cc1cnc(Nc2cccc(CN3CCOCC3)c2)nc1Nc1cccc(S(=O)(=O)NC(C)(C)C)c1`, the Z-AUC is -1.13 (inactive). The Z-AUC under setting [1] was -0.892. Moreover, the Z-AUC (measured here: PEO4 Z-AUC) was -1.26.

Turning to `COc1ccc(CCN(C)CCCOc2ccc(S(=O)(=O)c3[nH]c4ccccc4c3C(C)C)cc2)cc1OC`, the Z-AUC was -0.498 (inactive). For the same compound, the Z-AUC under setting [1] was found to be 0.248. For the same compound, the Z-AUC (measured here: PEO4 Z-AUC) worked out at 0.439.

With `CN(C)CCOc1cc(-c2cn[nH]c2)ccc1NC(=O)C1COc2ccccc2O1` (configuration not stated), the Z-AUC is 1.15 (inactive). Besides, the Z-AUC under setting [1] amounted to 0.743. Moreover, where the note is “measured here: PEO4 Z-AUC”, the Z-AUC stood at 1.03.

Consider `CCCCC(C)(C)[C@H](O)C=C[C@H]1[C@H](O)CC(=O)[C@H]1CC=CCCCC(=O)O`, for which the Z-AUC is 0.66 (inactive). Under setting [1], the Z-AUC amounted to 0.266. The Z-AUC (measured here: PEO4 Z-AUC) came out at 0.726.

As for `CCNC(=O)c1noc(-c2cc(C(C)C)c(O)cc2O)c1-c1ccc(CN2CCOCC2)cc1`, the Potency is 24.5 nM (active). Besides, the Z-AUC under setting [1] was -1.81. In addition, the Z-AUC (measured here: PEO4 Z-AUC) was -1.08.

Consider `CCN1CCN(c2ccc(Nc3cc(N(C)C(=O)Nc4c(Cl)c(OC)cc(OC)c4Cl)ncn3)cc2)CC1`, for which the Z-AUC was 0.0169 (inactive). Further, the Z-AUC under setting [1] was -0.00584. In addition, the Z-AUC (measured here: PEO4 Z-AUC) is 0.0335.

On to `Cn1cc(-c2ccc3nnc(Sc4ccc5ncccc5c4)n3n2)cn1`, for which the Z-AUC is 1.3 (inactive). Also, the Z-AUC under setting [1] amounted to 1.65. For the setting “measured here: PEO4 Z-AUC”, the Z-AUC was 1.9.

Turning to `O=C(Nc1cccc(Cl)c1)Nc1ncc(CCNc2ncnc3ccsc23)s1`, the Z-AUC was -0.664 (inactive). For the same compound, the Z-AUC under setting [1] is -1.1. Moreover, for the setting “measured here: PEO4 Z-AUC”, the Z-AUC is -1.17.

Take `O=C1C(c2c(O)[nH]c3ccccc23)=Nc2ccccc21`: the Z-AUC was 0.207 (inactive). For the same compound, the Z-AUC under setting [1] amounted to 0.824. For the same compound, the Z-AUC (measured here: PEO4 Z-AUC) came out at 0.396.

In the case of `CC[C@@H]([C@H](C)O)n1ncn(-c2ccc(N3CCN(c4ccc(OCC5CO[C@@](Cn6cncn6)(c6ccc(F)cc6F)C5)cc4)CC3)cc2)c1=O` (some centres not stated), the Z-AUC was 0.357 (inactive). In addition, the Z-AUC under setting [1] was -0.0959. Besides, the Z-AUC (measured here: PEO4 Z-AUC) was -0.133.

As to `O=C(Nc1ccc(OC(F)(F)F)cc1)c1sccc1NCc1ccnc2ccccc12`, the Z-AUC is 0.246 (inactive). Further, the Z-AUC under setting [1] was -0.378. Also, the Z-AUC (measured here: PEO4 Z-AUC) is -0.233.

For `O=C1CCCC(=O)C1C(=O)c1ccc(C(F)(F)F)cc1[N+](=O)[O-]`, the Z-AUC was 0.835 (inactive). Moreover, the Z-AUC under setting [1] came out at 1.44. For the same compound, the Z-AUC (measured here: PEO4 Z-AUC) was 0.656.

As for `Cc1cccc(-c2[nH]c(C(C)(C)C)nc2-c2ccc3c(c2)OCO3)n1`, the Z-AUC is -0.37 (inactive). Moreover, under setting [1], the Z-AUC is -0.0617. Besides, under “measured here: PEO4 Z-AUC”, the Z-AUC was 0.278.

As to `CCCCc1ccc(NS(=O)(=O)c2ccc(C)c(C(=O)N3CCN(c4cccc(C)c4C)CC3)c2)cc1`, the Z-AUC is 1.4 (inactive). In addition, the Z-AUC under setting [1] stood at 1.5. Besides, the Z-AUC (measured here: PEO4 Z-AUC) was 1.44.

As to `Nc1[nH]nc2nnc(-c3c(-c4ccccc4)nn4ccccc34)cc12`, the Z-AUC was -0.433 (inactive). In addition, the Z-AUC under setting [1] stood at 0.0529. In addition, under “measured here: PEO4 Z-AUC”, the Z-AUC was -0.206.

Consider `O=S(=O)(O)c1ccc2cc(N=Nc3cc(S(=O)(=O)O)c4cccnc4c3O)ccc2c1`, for which the Z-AUC is 0.327 (inactive). The Z-AUC under setting [1] was -0.476. The Z-AUC (measured here: PEO4 Z-AUC) turned out to be 0.158.

Regarding `CNC(=O)[C@H](Cc1ccccc1)NC(=O)[C@H](CC(C)C)[C@H](CSc1cccs1)C(=O)NO`, the Z-AUC was -0.0435 (inactive). Besides, the Z-AUC under setting [1] was -0.157. For the setting “measured here: PEO4 Z-AUC”, the Z-AUC was determined as 0.653.

With `CC1(COc2ccc3c(c2)ncn3-c2ccc3cccc(N4CCC(N)CC4)c3n2)COC1`, the Z-AUC is 0.496 (inactive). For the same compound, under setting [1], the Z-AUC is -0.0934. For the same compound, the Z-AUC (measured here: PEO4 Z-AUC) is -0.193.

For the compound `COc1ccc(-c2cc3nccn3c(Nc3ncccc3C(N)=O)n2)cc1OC`, the Z-AUC was 0.398 (inactive). Moreover, the Z-AUC under setting [1] came to 0.401. Moreover, the Z-AUC (measured here: PEO4 Z-AUC) was 0.0675.

Take `CO[C@@H]1C(N(C)C(=O)c2ccccc2)C[C@H]2O[C@]1(C)n1c3ccccc3c3c4c(c5c6ccccc6n2c5c31)C(=O)NC4=O` (some centres not stated): the Z-AUC is 0.0475 (inactive). Under setting [1], the Z-AUC amounted to 0.0888. In addition, where the note is “measured here: PEO4 Z-AUC”, the Z-AUC is -0.413.

`CCCCn1c(=O)n(Cc2ccccc2F)c(=O)c2[nH]c(Cc3ccc(NC(C)=O)cc3)nc21`: the Z-AUC was -0.247 (inactive). Moreover, the Z-AUC under setting [1] was -0.269. Also, the Z-AUC (measured here: PEO4 Z-AUC) stood at 0.0892.

In the case of `CN1CCN(c2cccc(Nc3nc4c(-c5ccc(S(C)(=O)=O)cc5)cccn4n3)c2)CC1`, the Z-AUC is 0.515 (inactive). Also, the Z-AUC under setting [1] was 0.358. Further, the Z-AUC (measured here: PEO4 Z-AUC) came to 0.131.

For the compound `Nc1ncnc2c1ncn2[C@@H]1O[C@H](CO)[C@@H](O)[C@@H]1O`, the Z-AUC was 1.52 (inactive). Also, under setting [1], the Z-AUC was 0.934. In addition, the Z-AUC (measured here: PEO4 Z-AUC) was 0.856.

For the compound `COC(=O)[C@H](c1ccccc1Cl)N1CCc2sccc2C1`, the Z-AUC was 1.43 (inactive). Besides, the Z-AUC under setting [1] was 1.15. Moreover, the Z-AUC (measured here: PEO4 Z-AUC) was 0.952.

As for `COc1cc(F)c(C(C)C)cc1-c1ccc(C(F)(F)F)cc1CN1C(=O)O[C@H](c2cc(C(F)(F)F)cc(C(F)(F)F)c2)[C@@H]1C`, the Z-AUC was 0.469 (inactive). Under setting [1], the Z-AUC turned out to be 0.239. Moreover, the Z-AUC (measured here: PEO4 Z-AUC) is 0.327.

For the compound `NC1(C(=O)N[C@@H](CCO)c2ccc(Cl)cc2)CCN(c2ncnc3[nH]ccc23)CC1`, the Z-AUC is -0.465 (inactive). Under setting [1], the Z-AUC is 0.588. Further, where the note is “measured here: PEO4 Z-AUC”, the Z-AUC was 0.532.

For the origin of these results see PubChem BioAssay (NCATS).
